“And” between values parts separate entries of the source, which are not always exact repeats. Identical values can stand only once. Inconclusive results are not listed. Entries that show only a call come without a potency. Values without a mark were called inactive. The source made the active and inactive calls. Calls follow the shape of the dose curve; as a rule, active = well fitted curve in the direction sought with a large enough effect; inconclusive = small, poorly fitted or top-dose-only effect, or another doubt; inactive = no such curve, though single readings can be large; an effect the other way counts as inactive or inconclusive.
Assays:
[1] = Viability qHTS for spleen associated tyrosine kinase inhibitor (SYKi) naive MV4-11 cells (AID 1963823); also: nearly all actives have a fitted effect of over 40% in size
In short: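 SYK inhibitor-naive MV4-11 cells, 500 per well, exposed to compounds for 72 hr at 37 C, 5% CO2. Viability read as CellTiter-Glo luminescence after 10 min at room temperature.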

[2] = Viability qHTS for spleen associated tyrosine kinase inhibitor (SYKi) drug resistant MV4-11 cells (AID 1963824); also: nearly all actives have a fitted effect of over 35% in size
In short: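 SYK-inhibitor-resistant MV4-11 AML cells were seeded at 500 per well onto compound and cultured 72 hours (37 °C, 5% CO2). CellTiter-Glo was then added, and after 10 min at room temperature, luminescence gave viability.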

[3] = Cellular viability qHTS for adrenocortical cancer (ACC) cell line SW-13 (AID 1963989); conditions: SW-13 ACC cells viability, CellTiter-Glo, 48 h; activity (max response): stronger effect = lower value; also: nearly all actives have a fitted effect of over 65% in size;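 as to activity (max response): cells grown in serum-free medium with ITS supplement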
In short: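 48 h treatment, SW-13 in ITS/DMEM serum-free; doses up to 46 uM; readout CellTiter-Glo luminescence; curve fit four-parameter logistic.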

[4] = Cellular viability qHTS for adrenocortical cancer (ACC) cell line NCI-H295R (AID 1963990); also: nearly all actives have a fitted effect of over 60% in size
In short: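 Compound titrations (up to 46 uM final) are applied to NCI-H295R cultures for 48 h at 37C. Viable cell number is estimated by CellTiter-Glo signal, normalised to DMSO and doxorubicin controls.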
Potency is read from the fitted curve at half-maximal effect.

Clc1ccc(COC(Cn2ccnc2)c2ccc(Cl)cc2Cl)cc1 (configuration not stated)
Potency [1]: 8.33 µM (active) | Potency [2]: 8.33 µM (active) | Potency [3]: 25.1 µM (active) | Potency [4]: 22.4 µM (active)

C[N+]1(CCF)[C@@H]2CC[C@H]1CC(OC(=O)C(O)(c1ccccc1)c1ccccc1)C2 (some centres not stated)
Potency [1]: inactive | Potency [2]: inactive | activity (max response) [3]: 9.46% | Potency [4]: inactive

CC(C)(O)/C=C\C(=O)[C@](C)(O)[C@H]1[C@H](O)C[C@]2(C)[C@@H]3CC=C4[C@@H](C=C(O)C(=O)C4(C)C)[C@]3(C)C(=O)C[C@@]12C
Potency [1]: 0.059 µM (active) | Potency [2]: 0.0468 µM (active) | Potency [3]: 0.562 µM (active) | Potency [4]: 1.26 µM (active)

CCOP(=S)(OCC)Oc1cc(C)nc(C(C)C)n1
Potency [1]: inactive | Potency [2]: inactive | activity (max response) [3]: 8.98% | Potency [4]: inactive

COP(=S)(OC)Oc1ccc(SC)c(C)c1
Potency [1]: inactive | Potency [2]: inactive | activity (max response) [3]: 5.91% | Potency [4]: inactive

C[C@@H]1CN(Cc2ccc(F)cc2)CCN1C(=O)COc1ccc(Cl)cc1NC(N)=O
Potency [1]: 0.934 µM (active) | Potency [2]: 0.82 µM (active) | Potency [3]: 5.01 µM (active) | Potency [4]: 20 µM (active)

O=C(N/N=C/c1ccc([N+](=O)[O-])o1)c1cc([N+](=O)[O-])cc([N+](=O)[O-])c1O
Potency [1]: inactive | Potency [2]: inactive | activity (max response) [3]: -8.68% | Potency [4]: inactive

Cn1c(COP(=O)(NCCBr)NCCBr)cnc1[N+](=O)[O-]
Potency [1]: 10.5 µM (active) | Potency [2]: 5.9 µM (active) | activity (max response) [3]: -13.5% | Potency [4]: inactive

Cc1cccc(C)c1NC1=NCCCS1
Potency [1]: inactive | Potency [2]: inactive | activity (max response) [3]: -0.0852% | Potency [4]: inactive

O=C(O)CCCc1ccc(N(CCCl)CCCl)cc1
Potency [1]: inactive | Potency [2]: inactive | activity (max response) [3]: 1.67% and -8.76% | Potency [4]: inactive

CC(=O)OC[C@H]1O[C@@H]([S-])[C@H](OC(C)=O)[C@@H](OC(C)=O)[C@@H]1OC(C)=O.CC[PH+](CC)CC.[Au]
Potency [1]: 0.209 µM (active) | Potency [2]: 0.235 µM (active) | Potency [3]: 0.708 µM (active) | Potency [4]: 0.631 µM (active)

C/C=C(/C)C(=O)O[C@H]1C(C)=C2[C@H]([C@@H]1OC(=O)CCCCCCC)[C@@](C)(OC(C)=O)C[C@H](OC(=O)CCC)[C@@]1(O)[C@H]2OC(=O)[C@@]1(C)O
Potency [1]: 25.9 nM (active) and 20.9 nM (active) | Potency [2]: 18.4 nM (active) and 3.7 nM (active) | Potency [3]: 0.0447 µM (active) | Potency [4]: 1.78 µM (active)

Oc1cc(Cl)ccc1Oc1ccc(Cl)cc1Cl
Potency [1]: 19.7 µM (active) | Potency [2]: 7.85 µM (active) and 16.8 µM (active) | Potency [3]: 7.94 µM (active) and 13 µM (active) | Potency [4]: 3.16 µM (active) and 18.4 µM (active)

Nc1ccc(Cl)cc1
Potency [1]: inactive | Potency [2]: inactive | activity (max response) [3]: 5.53% | Potency [4]: inactive

COc1cc(CC(C)N)cc(OC)c1OC (configuration not stated)
Potency [1]: inactive | Potency [2]: inactive | activity (max response) [3]: -27.2% | Potency [4]: inactive

CN(C)NC(=O)CCC(=O)O
Potency [1]: inactive | Potency [2]: inactive | activity (max response) [3]: -24.4% | Potency [4]: inactive

COP(=S)(OC)Oc1ccc(Sc2ccc(OP(=S)(OC)OC)cc2)cc1
Potency [1]: inactive | Potency [2]: inactive | activity (max response) [3]: 9.16% | Potency [4]: inactive

CC1(C)C(C=C(Cl)Cl)C1C(=O)OC(C#N)c1cccc(Oc2ccccc2)c1 (configuration not stated)
Potency [1]: 2.66 µM (active) | Potency [2]: inactive | activity (max response) [3]: 4.33% | Potency [4]: inactive

O=C(CCCN1CCC2(CC1)C(=O)NCN2c1ccccc1)c1ccc(F)cc1
Potency [1]: inactive | Potency [2]: inactive | activity (max response) [3]: -12.3% | Potency [4]: inactive

C[C@@H]1CC[C@@]2(OC1)O[C@H]1C[C@H]3[C@@H]4CC=C5C[C@@H](O[C@@H]6O[C@H](CO)[C@@H](O[C@@H]7O[C@@H](C)[C@H](O)[C@@H](O)[C@H]7O)[C@H](O)[C@H]6O[C@@H]6O[C@@H](C)[C@H](O)[C@@H](O)[C@H]6O)CC[C@]5(C)[C@H]4CC[C@]3(C)[C@H]1[C@@H]2C
Potency [1]: 1.66 µM (active) | Potency [2]: 1.66 µM (active) | Potency [3]: 3.55 µM (active) | Potency [4]: 2.24 µM (active)

CCCCCCCCCCCC[N+](C)(C)CCOc1ccccc1
Potency [1]: 2.66 µM (active) | Potency [2]: 2.66 µM (active) | Potency [3]: 5.17 µM (active) | Potency [4]: 23.1 µM (active)

Cc1ccc2c(c1)C1CN(C)CCC1N2 (configuration not stated)
Potency [1]: inactive | Potency [2]: inactive | activity (max response) [3]: -4.86% | Potency [4]: inactive

c1ccc(C2CC2)c(OCC2=NCCN2)c1
Potency [1]: inactive | Potency [2]: inactive | activity (max response) [3]: -5.68% | Potency [4]: inactive

COc1cc(C)[nH]c(=O)c1CNC(=O)c1c(C)n([C@H](C)C2CCOCC2)c2ccccc12
Potency [1]: inactive | Potency [2]: inactive | activity (max response) [3]: 8.24% | Potency [4]: inactive

CC(C)(C)c1ccc(O)cc1
Potency [1]: inactive | Potency [2]: inactive | activity (max response) [3]: 9.89% | Potency [4]: inactive

COP(=O)(OC)C(O)C(Cl)(Cl)Cl (configuration not stated)
Potency [1]: inactive | Potency [2]: inactive | activity (max response) [3]: 6.64% | Potency [4]: inactive

CC(C(=O)c1ccccc1)N(C)C (configuration not stated)
Potency [1]: inactive | Potency [2]: inactive | activity (max response) [3]: 8.81% | Potency [4]: inactive

CN(C)c1cc2c(cc1Sc1nc3c(N)nccc3n1CCNCC(C)(C)C)OCO2
Potency [1]: 0.186 µM (active) | Potency [2]: 184 nM (active) and 235 nM (active) | Potency [3]: 1.41 µM (active) | Potency [4]: 2.24 µM (active)

NCCc1cc(O)c(O)cc1O
Potency [1]: inactive | Potency [2]: inactive | activity (max response) [3]: 6.64% | Potency [4]: inactive

COCC(=O)N(c1c(C)cccc1C)C(C)C(=O)OC (configuration not stated)
Potency [1]: inactive | Potency [2]: inactive | activity (max response) [3]: 0.998% | Potency [4]: inactive

NC(=O)OCCCc1ccccc1
Potency [1]: inactive | Potency [2]: inactive | activity (max response) [3]: 11.5% | Potency [4]: inactive

COC(C)(C)CCCC(C)C/C=C/C(C)=C/C(=O)OC(C)C (configuration not stated)
Potency [1]: inactive | Potency [2]: inactive | activity (max response) [3]: 12.4% | Potency [4]: inactive

CCO[C@H]1O[C@@H]2OC3(C)CC[C@H]4[C@H](C)CC[C@@H]([C@H]1C)[C@@]24OO3
Potency [2]: 2.99 µM (active)

CC(=O)OC[C@]12C[C@H](OC(=O)CC(C)C)C(C)=C[C@H]1O[C@@H]1[C@H](O)[C@@H](OC(C)=O)[C@@]2(C)[C@@]12CO2
Potency [2]: 0.0089 µM (active)

CC(C)(N)Cc1ccccc1Cl
Potency [1]: inactive | Potency [4]: inactive

C=C(C)[C@@]12O[C@@H]1[C@@]1(C)C(=CC2=O)CC[C@@H](OC(C)=O)[C@@H]1C
Potency [2]: 2.31 µM (active)

C[C@]12CC[C@H](OC3OC(CO)C(O)C(O)C3OC3OC(CO)C(O)C(O)C3O)C[C@@H]1CC[C@@H]1C2CC[C@]2(C)[C@@H](C3=CC(=O)OC3)CC[C@]12O (some centres not stated)
Potency [2]: 5.44 µM (active)

C[C@H](NC(=O)Cc1cc(F)cc(F)c1)C(=O)N[C@@H]1N=C(c2ccccc2)c2ccccc2N(C)C1=O
Potency [2]: inactive

CC(C)(C)OC(=O)c1ncn2c1[C@@H]1CCCN1C(=O)c1c(Br)cccc1-2
Potency [1]: inactive | activity (max response) [3]: 2.94% | Potency [4]: inactive

CC1=CC2/C=C(\C)CCC(O)C(O)C(O)CC(=O)C23C(=O)NC(CC(C)C)C3C1C (configuration not stated)
Potency [2]: 1.78 µM (active)

CO/C=C(/C(=O)OC)c1ccccc1Oc1cc(Oc2ccccc2C#N)ncn1
Potency [1]: 13.7 µM (active) | Potency [4]: 7.94 µM (active)

CCCCOC(=O)c1ccnc2cc(C(OCCN3CCCCC3)c3ccccc3Cl)sc12 (configuration not stated)
Potency [2]: 20.6 µM (active)

CC(Cc1ccccc1)NCc1ccccc1Cl (configuration not stated)
Potency [1]: inactive | Potency [4]: inactive

C#C[C@]1(O)CC[C@H]2[C@@H]3CC[C@H]4Cc5nc6nc7ccccc7n6cc5C[C@]4(C)[C@H]3CC[C@@]21C
Potency [2]: 7.31 µM (active)

CC12CCC3C(C1)c1c(cc(O)c(C(=O)c4ccccc4)c1OC3(C)C)O2 (configuration not stated)
Potency [2]: 14.3 µM (active)

O=C1c2ccccc2C(=O)C1C(=O)C(c1ccccc1)c1ccccc1
Potency [1]: inactive | Potency [4]: 23.1 µM (active)

CN1C(=O)[C@@H](NC(=O)[C@H](CCC(F)(F)F)[C@H](CCC(F)(F)F)C(N)=O)N=C(c2ccccc2)c2ccccc21
Potency [1]: inactive | activity (max response) [3]: -2.32% | Potency [4]: inactive

CCC(C)C1NC(=O)C2CCCN2C(=O)C(CC(C)C)OC(=O)CCNC(=O)C(C)N(C)C(=O)C(C(C)C)N(C)C1=O (configuration not stated)
Potency [2]: 5.44 µM (active)

C/C(=C\c1csc(C)n1)[C@@H]1C[C@@H]2O[C@]2(C)CCC[C@H](C)[C@H](O)[C@@H](C)C(=O)C(C)(C)[C@@H](O)CC(=O)O1
Potency [1]: 0.0047 µM (active) | Potency [4]: 0.0282 µM (active)

COC(=O)[C@]12CCC(C)(C)C[C@@H]1[C@@H]1C(=O)C=C3[C@]4(C)C=C(C#N)C(=O)C(C)(C)[C@@H]4CC[C@@]3(C)[C@]1(C)CC2
Potency [2]: 0.326 µM (active)

C[C@]12CC[C@H](O[C@@H]3O[C@H](CO)[C@@H](O)[C@H](O)[C@H]3O)CC1CC[C@@H]1C2CC[C@]2(C)[C@@H](C3=CC(=O)OC3)CC[C@]12O (some centres not stated)
Potency [2]: 1.78 µM (active)

Cn1ncnc1COc1nn2c(-c3c(F)cccc3F)nnc2cc1C1CCC1
Potency [2]: inactive

O=C(C[C@@H]1NCCC[C@H]1O)Cn1cnc2ccccc2c1=O
Potency [2]: 0.231 µM (active)

COC(=O)C1=COC(C)C2CN3CCC4(C(=O)Nc5ccccc54)C3CC12 (configuration not stated)
Potency [2]: 14.3 µM (active)

CCC(C)C1NC(=O)C(C(C)=O)=C1O (configuration not stated)
Potency [2]: 29.8 µM (active)

CCOC(=O)c1ncn2c1CN(C)C(=O)c1c(I)cccc1-2
Potency [1]: inactive | Potency [4]: inactive

CCC1(O)CCC2C3CCC4=CC(=O)CCC4C3CCC21CC (configuration not stated)
Potency [2]: 14.6 µM (active)

C=CCN1CCC2(C)c3cc(O)ccc3C[C@H]1[C@H]2C
Potency [2]: inactive

CC1N=C(N)OC1c1ccccc1 (configuration not stated)
Potency [2]: inactive

O=C(NC(O)C(Cl)(Cl)Cl)NC(O)C(Cl)(Cl)Cl (configuration not stated)
Potency [1]: inactive | activity (max response) [3]: 11.7% | Potency [4]: inactive

O=c1[nH]c2cc(Cl)ccc2n1C1CCNCC1
Potency [1]: inactive | Potency [4]: inactive

C1=C(c2cnc[nH]2)c2ccsc2CC1
Potency [2]: inactive

COc1ccc(CN2CCNCC2)c(OC)c1OC
Potency [1]: inactive | activity (max response) [3]: 10.4% | Potency [4]: inactive

C=CCN1C[C@H](C)N([C@H](c2ccc(C(=O)N(CC)CC)cc2)c2cccc(OC)c2)C[C@H]1C
Potency [1]: inactive | activity (max response) [3]: -5.15% | Potency [4]: inactive

— PubChem BioAssay (NCATS)
